Here are results for eight molecules from PubChem BioAssay (NCI).

Compounds without any hit were thinned out: in the full panel of roughly 83,000, 20% have a hit.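 48-hour exposure, single concentration, 96-well plates; percent growth endpoint where 0 means no net growth. Active: below 10.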 A number with no mark means an inactive call. Active and inactive are the calls of the source.

Some test systems named below: SK-MEL-2 melanoma; EKVX NSCLC; SN12C renal; UO-31 renal; TK-10 renal; ACHN renal; CAKI-1 renal; A498 renal; CCRF-CEM leukemia; MOLT-4 leukemia; SR leukemia; RPMI-8226 leukemia; OVCAR-8 ovarian; OVCAR-5 ovarian; OVCAR-4 ovarian; SK-OV-3 ovarian; IGROV1 ovarian; OVCAR-3 ovarian; HS 578T breast; NCI/ADR-RES ovarian.
What all share (experiment): NCI-60 one-dose screen, 48 h (100 = growth as untreated, 0 = no growth, -100 = all killed)
Conditions in all cases: 10 µM unless noted

Take `O=S(=O)(c1ccccc1)n1cc2c(c1)-c1nc(Nc3ncccn3)sc1CC2`: the growth in the assay on SK-MEL-2 melanoma is 65.2%; with EKVX NSCLC, 72.4%; in the assay on SN12C renal it was 57.2%; in the assay with UO-31 renal it was 41.3%; in the assay with TK-10 renal it was 64.3%; in the assay on ACHN renal it was 22.9%. The growth in the assay with CAKI-1 renal was 66.8%; with A498 renal, 43.7%; in the assay on CCRF-CEM leukemia, 73.1%; in the assay on MOLT-4 leukemia, 83.7%; in the assay with SR leukemia it was 74.6%; with RPMI-8226 leukemia it was 71.3%. In addition, the growth in the assay on OVCAR-8 ovarian was 65%; in the assay with OVCAR-5 ovarian, 95.8%; in the assay with OVCAR-4 ovarian, -27.9% (active); with SK-OV-3 ovarian it was 66%; in the assay on IGROV1 ovarian, 70.4%; in the assay with OVCAR-3 ovarian, 40.3%. Also, the growth is 22.4% in the assay with HS 578T breast and 53% in the assay with NCI/ADR-RES ovarian.
Regarding `CCCC/C=C/[C@@H]1C[C@H]1CCO`, the growth was 98.7% in the assay with SK-MEL-2 melanoma; 101% with EKVX NSCLC; 94.3% with SN12C renal; 87% in the assay with UO-31 renal; 96.4% in the assay with TK-10 renal; 104% in the assay on ACHN renal. In addition, the growth in the assay on CAKI-1 renal is 98.9%; in the assay on A498 renal it was 102%; in the assay with CCRF-CEM leukemia, 101%; with MOLT-4 leukemia, 103%; in the assay with SR leukemia, 100%; in the assay on RPMI-8226 leukemia, 99.3%. Further, the growth with OVCAR-8 ovarian was 100%; in the assay with OVCAR-5 ovarian, 89.1%; with OVCAR-4 ovarian it was 107%; in the assay with SK-OV-3 ovarian, 91.8%; in the assay with IGROV1 ovarian it was 100%; in the assay on OVCAR-3 ovarian it was 109%. Further, the growth with HS 578T breast is 101%; in the assay on NCI/ADR-RES ovarian it was 104%.
On to `O=C(NCc1ccc(Cl)cc1Cl)C1CCC(=O)N1c1cccs1` (stereo not given), for which the growth is 91.2% in the assay with SK-MEL-2 melanoma; 91.3% in the assay with EKVX NSCLC; 97.9% with SN12C renal; 83.1% in the assay with UO-31 renal; 98.8% in the assay on TK-10 renal; 95% with ACHN renal. Also, the growth is 81.6% in the assay with CAKI-1 renal; 85.2% in the assay with A498 renal; 110% in the assay on CCRF-CEM leukemia; 98.1% with MOLT-4 leukemia; 91.8% in the assay with SR leukemia; 95.5% with RPMI-8226 leukemia. Also, the growth in the assay on OVCAR-8 ovarian was 93.5%; in the assay with OVCAR-5 ovarian, 91.2%; in the assay on OVCAR-4 ovarian, 97.5%; with SK-OV-3 ovarian, 89.6%; in the assay on IGROV1 ovarian, 92.4%; with OVCAR-3 ovarian, 108%. For the same molecule, the values for the growth with HS 578T breast and in the assay with NCI/ADR-RES ovarian were 101% and 83.9%, respectively.
`COc1ccccc1N1CCCCC1`: the growth in the assay on SK-MEL-2 melanoma was 104%; in the assay on EKVX NSCLC it was 98.1%; in the assay on SN12C renal, 93.9%; with UO-31 renal, 98.9%; in the assay with TK-10 renal, 95%; in the assay on ACHN renal, 103%. Further, the growth with CAKI-1 renal was 97.8%; in the assay on A498 renal it was 83.9%; with CCRF-CEM leukemia, 108%; in the assay with MOLT-4 leukemia, 100%; with SR leukemia it was 112%; with RPMI-8226 leukemia, 101%. For the same molecule, the growth in the assay with OVCAR-8 ovarian is 110%; in the assay on OVCAR-5 ovarian, 86.2%; in the assay with OVCAR-4 ovarian, 109%; in the assay on SK-OV-3 ovarian, 100%; in the assay on IGROV1 ovarian, 101%; with OVCAR-3 ovarian it was 114%. Further, the growth in the assay with HS 578T breast is 101%; in the assay on NCI/ADR-RES ovarian, 106%.
For `CC(C)c1ccc(C(=O)Nc2sc3c(c2C(N)=O)CCC(=O)C3)cc1`, the growth in the assay on SK-MEL-2 melanoma is -21.5% (active); in the assay with EKVX NSCLC, 16.1%; in the assay on SN12C renal, 2.75% (active); in the assay with UO-31 renal it was -97.1% (active); in the assay on TK-10 renal, -10.6% (active); with ACHN renal, -96.8% (active). Moreover, the growth was -43.9% (active) in the assay with CAKI-1 renal; 62.5% with A498 renal; 2.5% (active) in the assay with CCRF-CEM leukemia; -8.16% (active) with MOLT-4 leukemia; 0.332% (active) in the assay on SR leukemia; -37.1% (active) in the assay with RPMI-8226 leukemia. Moreover, the growth was 11% with OVCAR-8 ovarian; 8.42% (active) in the assay with OVCAR-5 ovarian; -85.4% (active) in the assay with OVCAR-4 ovarian; 25.8% with SK-OV-3 ovarian; 9.75% (active) in the assay with IGROV1 ovarian; -35.7% (active) in the assay with OVCAR-3 ovarian. Also, the growth in the assay on HS 578T breast is -4.09% (active); in the assay with NCI/ADR-RES ovarian, 1.35% (active).
Turning to `CC(C)(C)[Si](C)(C)OC1[C@@H](CNC(=O)NC(=O)NC(N)=O)O[C@@H](n2cnc3c(NC(=O)Nc4ccccc4)ncnc32)[C@H]1O[Si](C)(C)C(C)(C)C` (stereo not given in full), the growth with SK-MEL-2 melanoma was 94.8%; with EKVX NSCLC, 90.5%; in the assay on SN12C renal, 74.6%; in the assay on UO-31 renal, 95.2%; with TK-10 renal, 88.9%; with ACHN renal it was 77.3%. In addition, the growth in the assay with CAKI-1 renal is 101%; in the assay with A498 renal, 101%; in the assay on CCRF-CEM leukemia, 71.4%; with MOLT-4 leukemia it was 54.3%; with SR leukemia, 40.8%; in the assay with RPMI-8226 leukemia, 69.1%. Besides, the growth in the assay with OVCAR-8 ovarian is 23%; in the assay on OVCAR-5 ovarian, 96.1%; in the assay with OVCAR-4 ovarian it was 66.7%; in the assay with SK-OV-3 ovarian it was 65.4%; in the assay on IGROV1 ovarian, 78.4%; with OVCAR-3 ovarian, 68.4%. The growth is 77.1% in the assay on HS 578T breast and 85.3% with NCI/ADR-RES ovarian.
In the case of `O=C(CN1C(=O)S/C(=C\C(Cl)=C\c2ccccc2)C1=O)NCCc1ccc(O)cc1`, the growth is 6.1% (active) in the assay with SK-MEL-2 melanoma; 44.4% in the assay with EKVX NSCLC; 16% with SN12C renal; -50.7% (active) in the assay with UO-31 renal; 24.1% in the assay on TK-10 renal; -69.3% (active) with ACHN renal. Further, the growth with CAKI-1 renal was 39.3%; in the assay on A498 renal, 94.2%; in the assay with CCRF-CEM leukemia it was 6.23% (active); with MOLT-4 leukemia it was 5.15% (active); with SR leukemia, 1.71% (active); with RPMI-8226 leukemia it was 0.0656% (active). Further, the growth was 14% in the assay with OVCAR-8 ovarian; 77.7% in the assay on OVCAR-5 ovarian; 56.4% in the assay with OVCAR-4 ovarian; 90.1% in the assay on SK-OV-3 ovarian; -12.9% (active) in the assay on IGROV1 ovarian; -14.4% (active) in the assay with OVCAR-3 ovarian. The growth with HS 578T breast was 36.3%; with NCI/ADR-RES ovarian, 19.6%.
For `C=C(C)[C@@H]1CC[C@]2(C(=O)O)CC[C@]3(C)[C@H](CC[C@@H]4[C@@]5(C)CCC(NC(=O)c6cccc(OC(C)=O)c6OC(C)=O)C(C)(C)[C@@H]5CC[C@]43C)[C@@H]12` (stereo not given in full), the growth in the assay with SK-MEL-2 melanoma was 14.9%; in the assay on EKVX NSCLC, 2.51% (active); in the assay with SN12C renal, 12.5%; with UO-31 renal, -39% (active); in the assay on TK-10 renal, 19.7%; in the assay on ACHN renal, 3.98% (active). Moreover, the growth in the assay with CAKI-1 renal was 3.74% (active); with A498 renal, -21.9% (active); in the assay on CCRF-CEM leukemia it was 10.4%; with MOLT-4 leukemia, 8.43% (active); in the assay with SR leukemia, 3.23% (active); in the assay on RPMI-8226 leukemia, -17.8% (active). The growth in the assay with OVCAR-8 ovarian was 10.7%; in the assay with OVCAR-5 ovarian, 1.76% (active); with OVCAR-4 ovarian, 12.9%; in the assay with SK-OV-3 ovarian it was 6.71% (active); with IGROV1 ovarian, 5.12% (active); in the assay with OVCAR-3 ovarian, 11.8%. In addition, the growth was 15.8% in the assay with HS 578T breast and 8.44% (active) in the assay on NCI/ADR-RES ovarian.
